Measured values: PubChem BioAssay AID1159580 (chemical genetic matrix, 2015)
In all, about 5,500 compounds went through this assay and about 2,000 (36%) were called active. Another 18% or so got no clear call; they are omitted. No stated cut-off is given here; in the data, active means normalized growth mostly below about 0.91 (no sharp cut-off); inconclusive means no clear call, values can overlap the other calls; inactive means mostly above about 0.92. Some of the results follow.

Assay: chemical genetic growth profiling, strain panel (AID 1159580);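 further: tested at 20 µM; growth read once vehicle control cultures reached saturation at 30 °C; 1 = growth at the plate median or of vehicle wells; lower values mean less growth of the strain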
Conditions: S. cerevisiae deletion strains, growth OD

Measured: normalized growth

CC(C)(C)C(=O)/C(C#N)=C/c1c(Cl)cccc1Cl
active: locus YAR019C, strain CDC15, active compounds read low 0.366 | locus YBL105C, strain PKC1, active compounds read low 0.373 | locus YBR135W, strain CKS1, active compounds read low 0.894 | locus YBR136W, strain MEC1, active compounds read low 0.722 | locus YDL017W, strain CDC7, active compounds read low 0.695 | locus YDL214C, strain PRR2, active compounds read low 0.124 | locus YDR054C, strain cdc34, active compounds read low 0.291 | locus YDR477W, strain SNF1, active compounds read low 0.11 | locus YER123W, strain YCK3, active compounds read low 0.105 | locus YER133W, strain GLC7, active compounds read low 0.108 | locus YFL029C, strain CAK1, active compounds read low 0.315 | locus YFR019W, strain FAB1, active compounds read low 0.108 | locus YFR028C, strain CDC14, active compounds read low 0.575 | locus YGR040W, strain KSS1, active compounds read low 0.112 | locus YGR052W, strain FMP48, active compounds read low 0.136 | locus YGR092W, strain DBF2, active compounds read low 0.11 | locus YHR030C, strain SLT2, active compounds read low 0.111 | locus YHR079C, strain IRE1, active compounds read low 0.112 | locus YHR082C, strain KSP1, active compounds read low 0.137 | locus YHR205W, strain SCH9, active compounds read low 0.000694 | locus YIL147C, strain SLN1, active compounds read low 0.691 | locus YJL095W, strain BCK1, active compounds read low 0.104 | locus YJL157C, strain FAR1, active compounds read low 0.105 | locus YJR016C, strain ILV3, active compounds read low 0.64 | locus YJR066W, strain TOR1 (second series), active compounds read low 0.124 | locus YJR066W, strain TOR1, active compounds read low 0.131 | locus YKL048C, strain ELM1, active compounds read low 0.151 | locus YKL067W, strain YNK1, active compounds read low 0.129 | locus YKL101W, strain HSL1, active compounds read low 0.131 | locus YKL193C, strain SDS22, active compounds read low 0.506 | locus YKL203C, strain TOR2, active compounds read low 0.115 | locus YLR113W, strain HOG1, active compounds read low 0.165 | locus YLR133W, strain CKI1, active compounds read low 0.125 | locus YLR403W, strain SFP1, active compounds read low 0.0102 | locus YML070W, strain DAK1, active compounds read low 0.122 | locus YMR001C, strain CDC5, active compounds read low 0.401 | locus YMR205C, strain PFK2 (second series), active compounds read low 0.142 | locus YMR277W, strain FCP1, active compounds read low 0.397 | locus YNL006W, strain LST8, active compounds read low 0.341 | locus YNL020C, strain ARK1, active compounds read low 0.118 | locus YNL161W, strain CBK1, active compounds read low 0.402 | locus YNL183C, strain NPR1, active compounds read low 0.132 | locus YNL207W, strain RIO2, active compounds read low 0.359 | locus YNL222W, strain SSU72, active compounds read low 0.619 | locus YNL307C, strain MCK1 (second series), active compounds read low 0.105 | locus YOL078W, strain AVO1, active compounds read low 0.492 | locus YOL136C, strain PFK27, active compounds read low 0.116 | locus YOR061W, strain CKA2, active compounds read low 0.157 | locus YOR119C, strain RIO1, active compounds read low 0.115 | locus YOR231W, strain MKK1, active compounds read low 0.131 | locus YOR329C, strain SCD5, active compounds read low 0.513 | locus YPL031C, strain PHO85, active compounds read low 0.102 | locus YPL153C, strain RAD53, active compounds read low 0.115 | locus YPL204W, strain HRR25, active compounds read low 0.11 | locus YPL209C, strain IPL1, active compounds read low 0.495 | locus YPL256C, strain CLN2, active compounds read low 0.152 | locus YPR025C, strain CCL1, active compounds read low 0.652 | strain NNK1, active compounds read low 0.265 | strain TSCII, active compounds read low 0.322
inactive: locus YDL028C, strain MPS1, active compounds read low 0.919 | locus YDL108W, strain KIN28, active compounds read low 0.957 | locus YDR052C, strain DBF4, active compounds read low 0.915 | locus YDR226W, strain ADK1, active compounds read low 0.913 | locus YPR111W, strain DBF20, active compounds read low 0.949
